Screening data (PubChem BioAssay)
The full list was thinned out, with hits kept by preference.
Pf Dd2 growth: Plasmodium falciparum Dd2 growth inhibition; P. falciparum Dd2 growth, SYBR Green, 72 h; Potency, µM (highest dose often 28.9 µM), without a hit: at the highest dose activity, negative = inhibition, hits mostly inhibitors; 120,000 tested, 4.3% active; AID 1347417; active = well fitted inhibition curve with a large enough effect;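 note: plate controls were DMSO vehicle for no effect and reference drug for full effect; nearly all actives have a fitted effect of over 65% in size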
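Readout: SYBR Green fluorescence, 485 nm excitation, 535 nm emission, after ~16 h lysis at 37C. Before that, Dd2-infected red cells (2.5% hematocrit) grew 72 h with compound, 29 uM top final concentration.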
* hit, by the source's call; i = inactive; [ ] = dose if it differs, or a comment. Potency is the fitted concentration of half-maximal effect.

SMILES	Pf Dd2 growth
COc1ccc(CN2C(=O)O[C@@H]3CN(Cc4nc[nH]c4C)C[C@@H]32)cc1OC	5.6%
COc1ccc([S+](=O)([O-])c2nnn3c2nc(NC2CC2)c2ccccc23)cc1	13.9%
COc1cccc(C2CCN(Cc3cn(-c4ccccc4)nn3)C2)c1OC (stereo not drawn)	12.6µM*
COc1cc(OC)c(NC(=O)COc2ccccc2-c2nnc(-c3ccccc3)o2)cc1Cl	11.9%
COc1cccc(-c2noc(CC3CCN(C(=O)c4ccc(N(C)C)cc4)CC3)n2)c1	5.01µM*
CCc1ccc(OCCSc2nc(-c3cccc(C)c3)nc3cc(=O)[nH]n23)cc1	i
O=C(NCCSc1c(-c2ccc(Cl)cc2)[nH]c2ccccc12)c1ccc(S(=O)(=O)N2CCOCC2)cc1	8.91µM*
CCc1nc(-c2c3n(c(=O)n(Cc4ccc(C)cc4C)c2=O)CCCC3)no1	-4.8%
Cc1ccc(NC(=O)CN2C(=O)NC3(CCC(C)CC3)C2=O)cc1Cl (stereo not drawn)	-5.2%
NC1CC(c2cc(N3CCN(CCOc4ccccc4)CC3)ncn2)C1 (stereo not drawn)	i
COCCN(C)C[C@H]1C[C@H](CO)CN(C(=O)c2ccc(OC)c(F)c2)C1	2.8%
CC(=O)NCCC(=O)N1Cc2ccccc2CC2(CCCN2Cc2ccncc2)C1 (stereo not drawn)	0.4%
CC[C@H]1CN2CC[C@H]1C[C@@H]2CNC(=O)Nc1cccc(C#N)c1	i
O=C1NCc2ccccc2CC12CCCN(CC1CC=CCC1)C2 (stereo not drawn)	-11.0%
Cc1c(Cl)cccc1NC(c1ccc(F)cc1)c1nnc(-c2ccccc2)o1 (stereo not drawn)	i
Cc1ccc(-n2cc(CN3CCN(C)C(CCO)C3)cn2)cc1 (stereo not drawn)	-21.5%
COCC(=O)NC[C@H]1C[C@@H]2CCN1C[C@@H]2c1cc(-c2ccccc2OC)nc(C)n1	i
C[C@]1(O)CCN(C(=O)c2cccc(-n3cnnc3)c2)C[C@@H]1O	-3.9%
CNC(=O)c1ccc2cncn2c1	-2.3%[44.1 µM]
Cc1cc(C)cc(NC(=O)CSc2nc(-c3cccc(Cl)c3)nc3c2Cc2c(CO)cnc(C)c2O3)c1	-25.9%
Cn1nc(-c2ccc3ccccc3c2)cc1[C@H]1CN2CC[C@H]1C[C@@H]2CNC(=O)COc1ccccc1	-12.5%
CC(C)(C)c1ccc(NC(=O)OC[C@H]2C[C@@H]3CCN2C[C@@H]3c2cc(C3CCCC3)nc(-c3ccncc3)n2)cc1	1µM*
O=C1Nc2ccccc2C12CCN(Cc1cccnc1)C2 (stereo not drawn)	-21.1%[44.1 µM]
CCCn1ccnc1CN1CCCC12CCN(c1ccc(C(F)(F)F)cn1)CC2	11.2µM*
COCc1noc(CCNC(=O)c2ccc(C)c(N3CCNC3=O)c2)n1	1.1%
SMILES	Pf Dd2 growth
COc1cccc(CN2CCOC3CCN([S+](=O)([O-])c4ccccc4C)CC3C2=O)c1 (stereo not drawn)	i
Cc1ccc(C(=O)NC[C@H]2C[C@@H]3CCN2C[C@@H]3c2cc(-c3ccc(F)cc3)nn2C)cc1	i
CCNC(=O)NC[C@H]1C[C@@H]2CCN1C[C@@H]2c1cc(-c2ccccc2)nc(C)n1	-9.0%[44.1 µM]
Cc1ccc(NC(=O)N2CCC(CCNC(=O)CCCc3ccccc3)CC2)cc1F	i
Cc1cc2nc(CO[C@H]3CN(Cc4ccc(C(=O)O)cc4)C[C@H]3F)[nH]c2cc1C	i
CCOc1cccc(CNC(=O)CN2CC3CC(C2)[C@H]2CCCC(=O)N2C3)c1 (stereo partly drawn)	-21.6%
Cc1cc2c(-c3cccc(S(C)(=O)=O)c3)nc(-c3c(C)noc3C)cc2[nH]1	-1.0%[44.1 µM]
COCCN1CCCCCC(O)c2cc(C(=O)N3CCN(C4CCCCC4)CC3)ccc21 (stereo not drawn)	i
COCCn1c(C)cnc1CC1CCCN(S(=O)(=O)c2cccc(F)c2)C1 (stereo not drawn)	8.91µM*
O=C(C1COc2ccccc2O1)N(Cc1cccnc1)c1nc2ccc(Cl)cc2s1 (stereo not drawn)	i
O=C1NCc2ccccc2CC12CCN(Cc1ccncc1)CC2	16.1%
Cc1ccccc1C(=O)N1CC(c2nc(CCc3ccccc3)no2)C1	-19.0%
COCCOCc1nc(C2CCCN2S(=O)(=O)Cc2ccccc2F)no1 (stereo not drawn)	-3.6%
Cc1ccc(C)c(NC(=O)Cn2c(=O)n(-c3ccc(F)cc3)c(=O)c3c2cc(C)n3C)c1	-14.2%
FC(F)(F)CN1C2CCC1CN(c1nccc(Nc3ccccc3Cl)n1)C2	8.91µM*
COC(=O)c1cccc(C(=O)N2CCC(Cc3nc(-c4cnccn4)no3)CC2)c1	i
COc1ccc(-c2nc(C3CC3)nc3c2CCN(Cc2cc(C)on2)CC3)cc1	2.51µM*
O=C(C1CCOCC1)N1CCC(Oc2ccccc2)C1 (stereo not drawn)	7.1%
CC(=O)c1cc(CN2CCCC(C(=O)c3cccc(OC(C)C)c3)C2)cs1 (stereo not drawn)	-13.2%
CN1C(=O)C2(CCN(Cc3ccc(F)cc3)C2)c2ccccc21 (stereo not drawn)	12.6µM*
COc1ccc(OC)c(S(=O)(=O)NC[C@H]2C[C@@H]3CCN2C[C@@H]3c2cc(-c3ccco3)nc(C)n2)c1	i
COc1ccccc1-c1cc([C@H]2CN3CC[C@H]2C[C@@H]3COC(=O)Nc2ccc(C(C)C)cc2)nc(C)n1	12.6µM*
CCCCN1C(=O)[C@@H]2C[C@@H](O)CN2C2(CN(Cc3cccs3)C2)C1=O	-9.4%[44.1 µM]
CN1CCC(C(=O)N2Cc3ccccc3CC3(CCN(Cc4ccc(O)cc4)C3)C2)CC1 (stereo not drawn)	0.4%
Cc1noc(C)c1-c1cccc(CCOc2cnc3c(ccn3CC(=O)O)c2)c1	i
SMILES	Pf Dd2 growth
Cc1cccc(CN2CCC3(CC2)Cc2ccccc2CNC3=O)n1	-9.2%
CC(C)NC(=O)C1c2ccccc2C(=O)N(C2CCCC2)C12CCCC2 (stereo not drawn)	11.1%
CCN(CC)C(=O)CSc1nc(-c2ccc(C)cc2)nc2c1Cc1c(CO)cnc(C)c1O2	10µM*
Cc1ccccc1CC(=O)N1CC(C(=O)NC2CCCCC2)C2(CCOCC2)C1 (stereo not drawn)	-18.1%
Cc1ccc(-c2c3c(=O)n(C)c(=O)n(C)c3cn2-c2cc(C)ccc2O)cc1	5.62µM*
CN(C)C(=O)CN1CCCC(N2CCN(c3cccc(C(F)(F)F)c3)CC2)C1 (stereo not drawn)	-9.1%
O=C(NCCc1ccncc1)C1CN(C(=O)c2ccc(F)cc2)CC12CCOCC2 (stereo not drawn)	18.7%
Cc1ccccc1-c1nnc(CN2CCN(c3cc(Cl)ccc3C)CC2)o1	-9.8%
COc1ccc(OC)c(CNC(=O)c2ccc3c(c2)N(C)C2CCCCN2C3=O)c1 (stereo not drawn)	i
CC(C)Nc1nc2c(-c3cccc(Br)c3)nnn2c2ccccc12	i
COc1ccc(Cl)cc1-c1ccc2c(c1)C(=O)N1CCN(C(=O)c3ccccc3)C[C@@H]1C(=O)N2	i
CC(C)CNC(=O)C(NC(=O)CC(C)C)C1CCN(C(=O)c2ccccc2)CC1 (stereo not drawn)	5.2%
COc1ccc(C2Cn3nnc(C(=O)N4CCC(C(=O)NCCc5cccs5)CC4)c3CO2)cc1 (stereo not drawn)	-22.7%
Cc1cccc(C)c1NC(=O)CSc1nc(-c2ccccc2)nc2c1Cc1c(CO)cnc(C)c1O2	11.9%
CCN1CCC2(CCC1=O)CN(C(=O)CCCc1cccs1)CCN2C (stereo not drawn)	10.8%
CN1C(=O)C2(CCN(C(=O)Cc3ccccc3Cl)C2)c2ccccc21 (stereo not drawn)	3.16µM*
Cc1ccc(-c2cc3c(ccn3C)c(C(=O)NCc3cccnc3)n2)cn1	i
O=C(Nc1ccc2[nH]ccc2c1)c1ccc(-c2ncc3cnc(C4=CCOCC4)cn23)cc1	1.58µM*
O=C(Nc1ccc(Cl)cc1)c1nc2c(o1)CCN(Cc1ccccc1)CC2	i
COc1ccc(-c2noc(CC3CCN(C(=O)CCCc4ccccc4)CC3)n2)cc1	-26.0%
O=C1COCC2(CN1Cc1c(F)cccc1Cl)CN(c1ccc(C(F)(F)F)cn1)C2	i
Cn1nc(-c2ccc3ccccc3c2)cc1[C@H]1CN2CC[C@H]1C[C@@H]2CNS(=O)(=O)c1cccs1	12.6µM*
